Structures are written as SMILES. Several values for one entry are separate records, joined by “and”; a condition that tells them apart may be missing. Equal entries are not always repeated. Some structures have more than one record in an assay (separate samples or runs), and their calls can disagree. Activity calls are given as the source filed them. The calls were made as follows: active = hit-call score of the fitted dose curve at least 0.9, where 1 is the maximum; inactive = score below 0.9.

Data on 38 compounds can be found in PubChem BioAssay (EPA / NIEHS).

A short description of this experiment: BSK_hDFCGF_Proliferation: Cell Proliferation Assessment in the BioMAP Diversity Plus: hDFCGF Assay (AID 2283059).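 Also: curves fitted for both rise and fall of signal versus DMSO baseline.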 The conditions noted are these: primary human foreskin fibroblasts. How it is done: BSK_hDFCGF is a cell-based, multiplexed-readout assay that uses foreskin fibroblast, a human skin primary cell, with measurements taken at 24 hours after chemical dosing in a 96-well plate.BSK_hDFCGF_Proliferation is an assay component measured in the BSK_hDFCGF assay. It measures […] related to cell proliferation using Sulforhodamine staining technology.Data from the assay component BSK_hDFCGF_Proliferation was analyzed into 1 assay endpoint. This assay endpoint, BSK_hDFCGF_Proliferation, was analyzed with bidirectional fitting relative to DMSO as the negative control and baseline of activity. Using a type of viability reporter, measures of total protein for gain or loss-of-signal activity can be used to understand the viability at the cellular-level. Furthermore, this assay endpoint can be referred to as a secondary readout, because this assay has produced multiple assay endpoints where this one serves a viability function. To generalize the intended target to other relatable targets, this assay endpoint is annotated to the cell cycle intended target family, where the subfamily is proliferation.
The levels of cell surface (or secreted, indicated by the prefix "s") biomarker endpoints were measured by ELISA. Overt cytotoxicity to cells in confluent adherent cultures (all systems other than the BT system) was assessed by measuring total protein levels using sulforhodamine B (SRB) staining in parallel cultures at the time of biomarker measurements, indicated as SRB endpoints. For proliferation assays for adherent cell types, individual cell types are cultured at sub-confluence and relative cell numbers quantified by SRB staining at time points optimized for each system (48 h: 3C and CASM3C systems; 72 h: BT and HDF3CGF systems; 96 h: SAg system). SRB was performed by staining cells with 0.1% SRB after fixation with 10% TCA and reading wells at 560 nm.Viability and proliferation of PBMC (T cells) was quantified by Alamar Blue reduction for the SAg and BT systems. For PBMC viability (referred to as PBMC Cytotoxicity within the assay endpoint names), cells were plated (75,000/well in a 96-well plate) and then chemical samples added for 1 h before addition of activators, SEB and TSST-1 (20 ng/mL final concentration each). Cells were incubated for 90 h. Then, Alamar Blue (20 uL/well) (Invitrogen, Cat DAL1100) was added for 6 h, and the plates were read with a fluorescence microplate reader at 546/580 nm (excitation/emission). For PBMC proliferation, cells were plated and activated as above but incubated for only 16 h prior to addition of Alamar Blue. Plates were read after 6 h.
Regarding `COP(N)(=S)OC`, the result was inactive. In general, AC50 refers to the concentration at which the activity in the assay is half-maximal. As for `O=C(O)C(F)(F)C(F)(F)C(=O)O`, the AC50 was 0.22 µM (active) and the result was inactive. In the case of `ClC(Cl)c1ccccc1`, the result was inactive.

Regarding `CN(C)C(=O)Cl`, the result was inactive.

For `O=P(Oc1ccccc1)(Oc1ccccc1)Oc1ccccc1`, the AC50 was 14.2 µM (active). Regarding `CCCCC(CC)COP(=O)(Oc1ccccc1)Oc1ccccc1` (stereo not given), the AC50 is 6.04 µM (active).

Take `O=C(O)C(F)(F)OC(F)(F)C(F)(F)OC(F)(F)F`: the result was inactive. Still for that read-out and setting: the value for `CCOP(=S)(OCC)SCn1nnc2ccccc2c1=O` was “inactive”. Same read-out and setting: as for `CCOC(=O)c1ccccc1C(=O)OCC`, the entry is “inactive”. As for `CCCCN(CCCC)SN(C)C(=O)Oc1cccc2c1OC(C)(C)C2`, the AC50 is 6.34 µM (active).

Turning to `CC(Cc1ccc(OCC(=O)O)cc1)NCC(O)c1csc(C(F)(F)F)n1` (stereo not given), the outcome was inactive. `ClC(Cl)(Cl)c1ccccc1`: the outcome was inactive.

With `CCC(C)(C)c1ccc(O)cc1`, the outcome was inactive. As to `Nc1ccc([N+](=O)[O-])cc1Cl`, the outcome was inactive.

Consider `CC(Cl)CN(C)C` (stereo not given), for which the result was inactive. As for `CCOP(=S)(S)OCC`, the AC50 is 12.6 µM (active). As for `c1ccc(OP(Oc2ccccc2)Oc2ccccc2)cc1`, the result was inactive. Turning to `OCC(F)(F)OC(F)(F)C(F)(F)OC(F)(F)C(F)(F)OC(F)(F)F`, the AC50 was 11.6 µM (active) and 15.8 µM (active).

As to `O=P(OCC(Br)CBr)(OCC(Br)CBr)OCC(Br)CBr` (stereo not given), the outcome was inactive.

Turning to `O=S1(=O)OCC2C(CO1)C1(Cl)C(Cl)=C(Cl)C2(Cl)C1(Cl)Cl` (stereo not given), the result was inactive. In the case of `C=CC(=O)OCC(F)(F)C(F)F`, the AC50 is 30 µM (active) and 39.7 µM (active). On the same count and under the same terms, as for `CCCN(CCC)c1c([N+](=O)[O-])cc(C(C)C)cc1[N+](=O)[O-]`, the figure is 13.3 µM (active). For the compound `FC(F)(F)C(F)(C(F)(F)F)C(F)(F)C(F)(F)CC1CO1` (stereo not given), the result was inactive. Regarding `COCCOCCO`, the result was inactive.

`CC(Cl)(Cl)C(=O)O`: the AC50 is 0.148 µM (active). For the compound `O=[N+]([O-])c1ccc(Cl)c(Cl)c1`, the outcome was inactive.

Turning to `ClC(Cl)=C(c1ccc(Cl)cc1)c1ccccc1Cl`, the AC50 was 0.742 µM (active).

With `COC(=O)C(F)(F)C(F)(F)OC(F)(C(F)(F)F)C(F)(F)OC(F)=C(F)F` (stereo not given), the result was inactive and the AC50 is 5.81 µM (active). For `O=C(O)C=CC(F)(C(F)(F)F)C(F)(F)F`, the result was inactive. Still for that read-out and setting: as for `NC(=O)C(F)(F)C(F)(F)F`, the entry is “inactive”; as for `COP(=O)(CCC(=O)NCO)OC`, “inactive”; as for `CCOP(=S)(NC(C)C)Oc1ccccc1C(=O)OC(C)C` (stereo not given), “inactive”. Still for that read-out and setting: as for `O=[N+]([O-])c1ccccc1`, the entry is “inactive”. On the same count and under the same terms, the value for `CCOP(=S)(OCC)SCS(=O)(=O)CC` was “inactive”; that for `c1nc[nH]n1` was “inactive”; that for `Cc1ccc(O)cc1C` was “inactive”. Take `Cc1ccc2c(c1N)C(=O)c1ccccc1C2=O`: the outcome was inactive. On to `N#Cc1c(-c2ccc(Cl)cc2)[nH]c(C(F)(F)F)c1Br`, for which the AC50 was 0.731 µM (active).
